Data on 37 compounds can be found in PubChem BioAssay (NCI).

SMILES strings stand for the structures. About 79,000 compounds went through this panel and 15% of them were active in at least one assay; those are over-represented in the sample as a whole. Values without a mark were called inactive. Active and inactive are the calls of the source. Rule as the data show it: active = growth inhibition above about 70%; inactive = the rest.

Test [1] can be described thus: NCI Yeast Anticancer Drug Screen. Data for the rad50 strain (AID 155).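 Also: 0% = growth of vehicle-only cultures of the same strain.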 Particulars: S. cerevisiae rad50 strain growth inhibition; at 50.0 µM; stronger effect = higher value. Summed up: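 Growth of the mutant yeast was measured after compound exposure and referenced to vehicle-treated cultures.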
Test [2] in a line: NCI Yeast Anticancer Drug Screen. Data for the mec2-1 strain (AID 157). Particulars: S. cerevisiae mec2-1 strain, at 50.0 µM, stronger effect = higher value. Summed up: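 Readout is yeast growth inhibition, normalised to vehicle-treated controls, in the mec2-1 strain exposed to compound.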
The nature of test [3]: NCI Yeast Anticancer Drug Screen. Data for the sgs1 mgt1 strain (AID 161).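 Also: 0% = growth of cultures given vehicle only.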 Particulars: S. cerevisiae sgs1 mgt1 strain, at 50.0 µM, stronger effect = higher value. Summed up:
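This yeast growth screen uses a strain with defined DNA-repair lesions; compound-treated growth is compared with vehicle-treated growth.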

Test [4] in a line: NCI Yeast Anticancer Drug Screen. Data for the cln2 rad14 strain (AID 165).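 Also: 0% = growth equal to vehicle treated cultures.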 As to conditions: S. cerevisiae cln2 rad14 strain, at 50.0 µM, stronger effect = higher value. In short, it runs like this: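 Relative to vehicle controls, growth inhibition of compound-treated cln2 rad14 yeast was recorded.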
A short description of test [5]: NCI Yeast Anticancer Drug Screen. Data for the bub3 strain (AID 167). As to conditions: S. cerevisiae bub3 mutant strain, at 50.0 µM, stronger effect = higher value. In short, it runs like this:
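Whole-cell yeast assay. The mutant strain was incubated with compounds, and growth inhibition was determined by comparison with vehicle-treated cells.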

The nature of test [6]: NCI Yeast Anticancer Drug Screen. Data for the mlh1 rad18 strain (AID 175). As to conditions: S. cerevisiae mlh1 rad18 strain growth inhibition; at 50.0 µM; stronger effect = higher value. In short, it runs like this: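 Test agents were incubated with a yeast strain of defined genotype (DNA damage repair defect). Inhibition of growth was derived by comparison with vehicle-exposed cultures.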

Regarding `COC(=O)/C=C(C)/C=C/C1OC(C)OCC1O` (configuration not stated), the growth inhibition in test [1] was 7.55%; in test [2] it was 2.3%; in test [3], -3.65%; in test [4] it was -8.55%; in test [5], -5.45%; in test [6], 5.5%.

Take `COc1ccc(C(NCCn2cnc3c2c(=O)n(C)c(=O)n3C)c2ccccc2)cc1` (configuration not stated): the growth inhibition in test [1] is 19.4%; in test [2], 4.05%; in test [3], 11.2%; in test [4] it was -33.6%; in test [5] it was -4.5%; in test [6], 18.8%.

As to `Cc1c(C(=O)O)[nH]c2c(Cl)ccc(C)c2c1=O`, the growth inhibition is -34.2% in test [1]; -9.15% in test [2]; 9.5% in test [3]; -44.5% in test [4]; 9.8% in test [5]; 4.75% in test [6].

For the compound `O=C(c1ccc(Cl)cc1)N(C(=S)N1CCN(c2ccccc2)CC1)c1ccccc1`, the growth inhibition was -11.5% in test [1]; -25.9% in test [2]; -12.1% in test [3]; -6.3% in test [4]; -13.8% in test [5]; -15.1% in test [6].

For `C/C=C(\C)C(=O)OC1C2C(C)C(=O)OC2C(O)C(C)C2C=CC(=O)C21C` (configuration not stated), the growth inhibition was -21.1% in test [1]; -23.5% in test [2]; -7.9% in test [3]; 9.4% in test [4]; -21.4% in test [5]; 6.5% in test [6].

In the case of `Nc1nc2c(ncn2C2OC(CO)C3OP(=O)(O)OC32)c(=O)[nH]1` (configuration not stated), the growth inhibition in test [1] is -8.5%; in test [2], -5.1%; in test [3], -19.4%; in test [4], -29.4%; in test [5], 0.2%; in test [6], -15.8%.

On to `NC(=S)N/N=C/c1ccccc1S(=O)(=O)O`, for which the growth inhibition in test [1] is 1.9%; in test [2], -12.8%; in test [3] it was -9.75%; in test [4], -16.2%; in test [5] it was 0.05%; in test [6], -4.7%.

Take `COc1ccc(C#CC(=O)O)c(OC)c1`: the growth inhibition is -3.15% in test [1]; -2.1% in test [2]; 22.9% in test [3]; -30.6% in test [4]; -5.45% in test [5]; -9% in test [6].

Turning to `CN1C(=O)C(=C2CCCCC2)SC1=S`, the growth inhibition was 0.55% in test [1]; 7.8% in test [2]; -11.6% in test [3]; -4.3% in test [4]; 2.8% in test [5]; 2.15% in test [6].

`CCCCCCc1ccc2c3cccc4cccc(c5cccc1c52)c43`: the growth inhibition in test [1] was -9.25%; in test [2] it was -15.6%; in test [3], -22.1%; in test [4], -34.2%; in test [5] it was -11.1%; in test [6], -25.6%.

As for `O=C(Nc1ccccc1F)c1c(O)nc2sccn2c1=O`, the growth inhibition was 50.4% in test [1]; -2.8% in test [2]; 38.5% in test [3]; -4.15% in test [4]; 38.1% in test [5]; 34% in test [6].

Turning to `COc1ccc(-c2cc(-c3ccccc3)c(-c3ccccc3)nn2)cc1CN1CCOCC1`, the growth inhibition was 2.65% in test [1]; -29.2% in test [2]; -17.1% in test [3]; 10.7% in test [4]; -5.05% in test [5]; -7.85% in test [6].

`[Cl][Pd][Cl].[NH-]CC1(C[NH-])CCCCC1`: the growth inhibition is 3.5% in test [1]; -1.1% in test [2]; 3.75% in test [3]; -64.2% in test [4]; 7.7% in test [5]; 5.95% in test [6].

Turning to `c1ccc(Oc2nnc3c4ccccc4ccn23)cc1`, the growth inhibition was 11.4% in test [1]; -9.55% in test [2]; 0.1% in test [3]; -4.4% in test [4]; 3.9% in test [5]; -0.35% in test [6].

Regarding `Br`, the growth inhibition was -11.7% in test [1]; -33.1% in test [2]; -54.9% in test [3]; -20% in test [4]; -30.6% in test [5]; -44.1% in test [6].

In the case of `Cc1c(Cl)ccc2nc3ccccc3nc12`, the growth inhibition in test [1] is 32.4%; in test [2], 18.8%; in test [3], 12.7%; in test [4] it was -4.85%; in test [5], 61.6%; in test [6], 34.5%.

Take `c1csc(-c2nc3sc(-c4cccs4)nc3s2)c1`: the growth inhibition is 3.4% in test [1]; -9.75% in test [2]; 1.9% in test [3]; -18.8% in test [4]; -16.6% in test [5]; -2.4% in test [6].

For `CCn1cc(C(=O)O)c(=O)c2ccc(-c3ccncc3)cc21`, the growth inhibition was 3.35% in test [1]; 8.7% in test [2]; 5.75% in test [3]; -7.85% in test [4]; 17% in test [5]; 11.4% in test [6].

With `CCOC(=O)C/C(O)=C(\N=Nc1nc[nH]c1C(N)=O)C(=O)OCC`, the growth inhibition in test [1] is 1.2%; in test [2] it was 23.7%; in test [3] it was -9.9%; in test [4] it was -1.8%; in test [5], 16.1%; in test [6] it was -0.65%.

`CN(C)c1ccc(/C=C2N=C(/C=C\c3ccccc3)OC\2=O)cc1`: the growth inhibition in test [1] is -5.5%; in test [2], 4.75%; in test [3], -6.05%; in test [4], 0.25%; in test [5], 7.55%; in test [6], 9.45%.

In the case of `COc1c(OC)c(C(C)C)c2c(c1C(=O)O)C(=O)OC2=O`, the growth inhibition in test [1] was -5.6%; in test [2], 10.9%; in test [3], 11.2%; in test [4], -14.9%; in test [5], -7.5%; in test [6], -7.75%.

On to `CC(=NCCN=C(C)c1ccccc1O)c1ccccc1O.[Cu]`, for which the growth inhibition is -17.9% in test [1]; -8.05% in test [2]; 2.25% in test [3]; -23.6% in test [4]; -6.15% in test [5]; -8.55% in test [6].

`N#CCCOCCNCCSC(=O)c1ccccc1`: the growth inhibition in test [1] was 36.8%; in test [2] it was 4.05%; in test [3], 12.4%; in test [4] it was 6.65%; in test [5] it was 8.45%; in test [6], 4.25%.

With `O=C1OC(=O)c2ccc([N+](=O)[O-])c3c(C(=O)O)ccc1c23`, the growth inhibition in test [1] was 5.1%; in test [2] it was -19.2%; in test [3] it was -22.9%; in test [4], -1.65%; in test [5], 2.55%; in test [6], 2.85%.

Consider `CSc1ccc(NC(=O)Nc2ccccc2C(F)(F)F)cc1`, for which the growth inhibition in test [1] was 2.05%; in test [2], -3.25%; in test [3] it was 18.4%; in test [4], -9.85%; in test [5], 34.5%; in test [6], 27%.

Consider `Cc1ccc(NC(N)=O)cc1`, for which the growth inhibition is -33.5% in test [1]; -43.9% in test [2]; -24.1% in test [3]; 10.7% in test [4]; -1.05% in test [5]; -5.9% in test [6].

For the compound `O=[N+]([O-])c1ccc(/C=C/[P+](c2ccccc2)(c2ccccc2)c2ccccc2)o1`, the growth inhibition in test [1] is 94.2% (active); in test [2], 97.5% (active); in test [3] it was 89.5% (active); in test [4], 83.5% (active); in test [5] it was 95.8% (active); in test [6], 93.7% (active).

As for `CC(=O)OCN(C)N=Nc1ccc([N+](=O)[O-])cc1`, the growth inhibition was 28% in test [1]; 10.5% in test [2]; 25.8% in test [3]; 6.15% in test [4]; 10.6% in test [5]; 22.6% in test [6].

In the case of `C=C1CCC2[C@@H](CCC3[C@]2(C)CCC[C@]3(C)C(=O)OC)[C@@H]1CC=O` (some centres not stated), the growth inhibition was 11.4% in test [1]; 10.2% in test [2]; 9.25% in test [3]; 23.4% in test [4]; 9.5% in test [5]; 14.8% in test [6].

Regarding `Fc1ccc(N=C2c3ccccc3-c3ccccc32)cc1`, the growth inhibition in test [1] is 6.35%; in test [2], -1.9%; in test [3], -0.25%; in test [4], 5.3%; in test [5], 1.65%; in test [6], 1.15%.

In the case of `CC1(c2ccncc2)NC(=O)NC1=O` (configuration not stated), the growth inhibition in test [1] is 31.9%; in test [2], -12.6%; in test [3], 10.3%; in test [4], 1.4%; in test [5] it was -5.8%; in test [6] it was 18.6%.

On to `C/C(CC(N)=O)=C1\C(=O)NN(c2ccccc2)C1=O`, for which the growth inhibition in test [1] was 23.1%; in test [2], 26.4%; in test [3], 48.2%; in test [4], 7.3%; in test [5], 40%; in test [6], 36.4%.

`CC12CCC(=O)C=C1CCC1C2C(=O)CC2(C)C1CCC2(O)C(=O)Cn1c(=O)cc[nH]c1=O` (configuration not stated): the growth inhibition in test [1] was 10.1%; in test [2] it was 7.75%; in test [3] it was 25.6%; in test [4], 11.8%; in test [5], 0.3%; in test [6], 7.65%.

As for `COc1cccc(C(=O)NCCNCCNC(=O)c2cccc(OC)c2OC)c1OC`, the growth inhibition in test [1] was -0.8%; in test [2] it was 0.7%; in test [3] it was -3.95%; in test [4] it was -6.6%; in test [5], -1.75%; in test [6], -2.35%.

Take `C[C@@H]1OC2(O)[C@H]3CCCN3S(=O)(=O)CCN2C1=O` (some centres not stated): the growth inhibition in test [1] was 30.5%; in test [2] it was -14.8%; in test [3], -8.05%; in test [4] it was 16.7%; in test [5] it was -11.7%; in test [6], -1.2%.

For `CC1C2CC(C/C2=N/O)C1(C)C` (configuration not stated), the growth inhibition in test [1] is 19.7%; in test [2] it was 19.1%; in test [3] it was 36.5%; in test [4] it was 29.1%; in test [5] it was 11.3%; in test [6], 21.6%.

With `CCN(C(=S)Nc1cccc(OC)c1)c1ccccc1`, the growth inhibition in test [1] is -17.2%; in test [2], -36.9%; in test [3], 18%; in test [4] it was -1.45%; in test [5] it was -17.1%; in test [6], -6.8%.
